HCV inhibitor: blocks hepatitis C virus | 340,000 compounds, 3.4% hits | Huh7.5.1 HCVcc-Cre infection, luciferase reporter, 44 h | Potency, µM (doses to about 41.8 µM), hits mostly inhibitors
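Luciferase read-out (15 sec integration) after a 15 min room-temperature substrate step quantifies HCVcc-Cre infection. Cells, 1,000 per well, had compound added 4 h post-plating, then virus at ~0.5 moi, and were cultured 44 h.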
Pf growth 96h: P. falciparum growth inhibition at 96 hour, primary screen for plastid delayed-death inhibitors | Potency, µM (series often up to 28.7 µM), hits mostly inhibitors | P. falciparum luciferase reporter growth, 96 h | AID 504834 | 320,000 compounds, 6.9% hits
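Luminescence readout: decreased luciferase signal marks inhibited growth of reporter-expressing P. falciparum in infected red cells (2% hematocrit, 0.05% parasitemia final), exposed to compound two generations (96 h, 37 C, 5% CO2).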
AmpC detergent: AmpC beta-lactamase inhibition with detergent present; P00811; AmpC hydrolysis of nitrocefin, absorbance 480 nm, 0.01% Triton; Potency, µM (top dose mostly 114 µM), hits mostly inhibitors; 370,000 compounds, 0.041% hits; further: nearly all actives have a fitted effect of over 25% in size
Target sequence (P00811 whole entry, looked up): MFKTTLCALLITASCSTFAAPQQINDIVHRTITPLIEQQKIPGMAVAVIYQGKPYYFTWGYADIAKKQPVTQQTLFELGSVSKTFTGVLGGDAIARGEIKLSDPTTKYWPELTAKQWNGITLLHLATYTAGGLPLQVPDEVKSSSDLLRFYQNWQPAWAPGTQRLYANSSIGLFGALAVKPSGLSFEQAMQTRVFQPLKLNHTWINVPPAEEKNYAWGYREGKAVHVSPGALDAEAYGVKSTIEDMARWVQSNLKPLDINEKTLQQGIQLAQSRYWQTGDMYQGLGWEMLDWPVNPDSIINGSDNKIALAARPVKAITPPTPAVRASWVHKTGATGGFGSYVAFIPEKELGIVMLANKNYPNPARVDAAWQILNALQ
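20 mM phosphate pH 7.0 + 0.01% (detergent screen) or 0.0001% Triton X-100; 5.3 nM AmpC reagent; cpd preinc 15 min RT; nitrocefin (800 uM stock) to start; A480 q20 s × 4 min; Activity was normalised to no-enzyme and no-compound control wells.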
AmpC no deterg: inhibitors of E. coli AmpC beta-lactamase without detergent; P00811; AmpC nitrocefin hydrolysis, absorbance 480 nm, 0.0001% Triton; Potency, µM (titrated, usually from 57.1 µM), hits mostly inhibitors; 330,000 compounds, 0.52% hits; AID 485341; further: nearly all actives have a fitted effect of over 20% in size
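AmpC (5.3 nM in the dispensed reagent) in 20 mM phosphate pH 7.0 with 0.01% (detergent screen) or 0.0001% Triton X-100 was preincubated with compounds for 15 min at room temperature. Nitrocefin was then added from an 800 uM solution, and hydrolysis was followed at 480 nm.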
Pf growth 48h: P. falciparum growth inhibition at 48 hours (one generation); P. falciparum luciferase growth in erythrocytes, 48 h; Potency, µM (highest dose often 28.7 µM), hits mostly inhibitors; 310,000 compounds, 5.9% hits; AID 504832
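Erythrocytes infected with P. falciparum carrying an integrated firefly luciferase reporter (2% hematocrit, 0.1% parasitemia final) were exposed to compounds in RPMI 1640 with 0.5% Albumax at 37 C, 5% CO2. Growth inhibition was scored as reduced luminescence.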
AMA1 RON2 block: AMA1-RON2 (P. falciparum) interaction inhibition. 360,000 compounds, 0.2% hits. Potency, µM (doses to about 58.2 µM), most hits filed as inhibitors. AlphaScreen AMA1-biotinylated RON2 peptide binding. AID 720542; further: nearly all actives have a fitted effect of over 45% in size
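AMA1 (3D7) with his tag at 25 nM final met compounds first, then biotinylated RON2 peptide at 25 nM; detection used donor plus acceptor beads, 10 µg/mL apiece, read by AlphaScreen after 30 min at room temperature.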
Large screens that a line does not name were inactive. Compounds with a hit are over-represented: about 11% of the library has one in this group of screens. The call rests on the fitted dose curve; in most records, active means well fitted curve in the direction sought with a large enough effect; inconclusive means small, poorly fitted or top-dose-only effect, or another doubt; inactive means no such curve, though single readings can be large; an effect the other way counts as inactive or inconclusive.

CC(C)Cn1c(-c2ccc(S(=O)(=O)N3CCCC3)cc2)csc1=Nc1ccccc1	none (no result: HCV inhibitor, Pf growth 96h, AmpC no deterg, Pf growth 48h, AMA1 RON2 block)
CSc1ncc2c(n1)-c1ccccc1N(Cc1ccc(F)cc1)S2(=O)=O	none (no result: HCV inhibitor, Pf growth 96h, AmpC no deterg, Pf growth 48h, AMA1 RON2 block)
CCOc1ccccc1N1CCN(C(=O)c2cc(S(=O)(=O)N(C)C)ccc2N2CCCC2)CC1	HCV inhibitor inconclusive, Pf growth 96h inconclusive, Pf growth 48h 10µM
CNc1ccc(Br)cc(C(=O)/C=C/c2ccc(OC)cc2)c1=O	AmpC detergent inconclusive
COCCn1c(C)cc(O)c(C(c2ccccc2)N2CCC(C)CC2)c1=O (centres undefined)	none (no result: HCV inhibitor, Pf growth 96h, AmpC no deterg, Pf growth 48h, AMA1 RON2 block)
CCCCN(CC)CCNC(=O)CCC(=O)Nc1ccc2nc(N3CCN(C)CC3)cc(C)c2c1	Pf growth 48h inconclusive
COc1ccc2cc(CNc3ccccc3)c(=O)n(CC(=O)Nc3ccc(C)cc3C)c2c1	none (no result: HCV inhibitor, Pf growth 96h, AmpC no deterg, Pf growth 48h, AMA1 RON2 block)
O=C(NCc1ccccc1)c1c(Cl)nc(Cl)c(Cl)c1Cl	HCV inhibitor 13µM
CCSc1nnc(NC(=O)CCNS(=O)(=O)c2cc(Br)cnc2N)s1	Pf growth 96h 9.3µM, Pf growth 48h inconclusive
COc1ccc(N2CCN(C(=O)Cn3c(-c4cccs4)cc4ccccc43)CC2)cc1	none (no result: HCV inhibitor, Pf growth 96h, AmpC no deterg, Pf growth 48h, AMA1 RON2 block)
CCCOc1ccc(C(=O)N2CCN(c3ccc(NC(=O)CC)cc3Cl)CC2)cc1	HCV inhibitor inconclusive, Pf growth 48h 6.6µM
Cc1ccc(Cn2c(C(=O)NCCCN3CCOCC3)cc3sccc32)cc1	HCV inhibitor inconclusive, Pf growth 48h 12µM
COc1cccc(NC(=O)c2c(C(=O)Nc3ccccc3)sc3nc(C)cc(=O)n23)c1	none (no result: HCV inhibitor, Pf growth 96h, AmpC no deterg, Pf growth 48h, AMA1 RON2 block)
COc1ccc(/C=C/C(=O)c2ccccc2)cc1Cn1nnc2ccccc21	HCV inhibitor 3.55µM, Pf growth 96h inconclusive, Pf growth 48h inconclusive, AMA1 RON2 block inconclusive
COc1ccc(C2=NN(S(=O)(=O)c3ccccc3)C(c3ccccc3)C2)cc1 (centres undefined)	HCV inhibitor inconclusive, Pf growth 96h 6.6µM, Pf growth 48h inconclusive
COc1ccc(-c2[nH]c(-c3ccc(F)cc3)nc2SCC(=O)Nc2ccc(OC)c(OC)c2)cc1	none (no result: HCV inhibitor, Pf growth 96h, AmpC no deterg, Pf growth 48h, AMA1 RON2 block)
CCOC(=O)c1cccc(NC(=O)/C=C/c2ccc3c(c2)OCO3)c1	HCV inhibitor 13µM, Pf growth 96h inconclusive, AmpC detergent inconclusive
O=C(NCc1ccco1)c1cc(-c2ccccn2)nc2ccccc12	HCV inhibitor inconclusive
Cc1ccc(S(=O)(=O)/N=C2\C(=O)c3ccccc3C([O-])=C2n2cc[n+](CCC(C)C)c2)cc1	HCV inhibitor 17.8µM, Pf growth 96h 3.29µM, Pf growth 48h 13.1µM
COc1cc(O)cc(O)c1C(=O)/C=C/c1ccccc1	HCV inhibitor inconclusive, Pf growth 48h inconclusive
CCN(CC)S(=O)(=O)c1cccc(NC(=O)COC(=O)c2cc(C)oc2C)c1	HCV inhibitor inconclusive, AmpC detergent inconclusive (no result: Pf growth 48h)
Cc1cccc(C)c1NC(=O)c1cc2sccc2n1Cc1ccc(F)cc1	none (no result: HCV inhibitor, Pf growth 96h, AmpC no deterg, Pf growth 48h, AMA1 RON2 block)
COCC(C)n1c(SCC(=O)NCCC2=CCCCC2)nc2ccccc2c1=O (centres undefined)	Pf growth 96h 8.3µM (no result: Pf growth 48h)
CCOc1ccc(S(=O)(=O)Nc2cc(S(=O)(=O)N(CC)CC)ccc2N2CCCC2)cc1	HCV inhibitor inconclusive, Pf growth 96h 1.3µM, AmpC detergent inconclusive, Pf growth 48h 7.4µM
Cc1ccc(OCCCSc2nc(-c3ccc(C(C)(C)C)cc3)nc3cc(=O)[nH]n23)cc1C	none (no result: HCV inhibitor, Pf growth 96h, AmpC no deterg, Pf growth 48h, AMA1 RON2 block)
Cc1cc(OCC(=O)NC2CC(C)(C)NC(C)(C)C2)c(C)cc1Br	HCV inhibitor 10µM, Pf growth 48h inconclusive
COc1ccc(OC)c(NC(=O)CSc2nc3n[nH]c(C)c3c(=N)n2-c2cccc(Cl)c2C)c1	HCV inhibitor inconclusive, Pf growth 96h inconclusive, Pf growth 48h inconclusive
Cc1ccc(C)c(N(C)S(=O)(=O)c2ccc3[nH]cc(C(=O)NC4CCCC4)c(=O)c3c2)c1	none (no result: HCV inhibitor, Pf growth 96h, AmpC no deterg, Pf growth 48h, AMA1 RON2 block)
CCc1ccccc1NC(=O)CSc1nc2n[nH]c(C)c2c(=N)n1-c1cccc(OC)c1	HCV inhibitor inconclusive, Pf growth 48h 13µM (no result: Pf growth 96h)
COc1ccc(-c2nc(N/N=C(\C)c3ccc(O)cc3)c3ccccc3n2)cc1	HCV inhibitor 10µM, Pf growth 48h inconclusive
N=c1c(C(=O)NC2CCCCC2)cc2c(=O)n3ccccc3nc2n1Cc1ccco1	HCV inhibitor inconclusive, Pf growth 48h 3.7µM
COC(=O)c1[nH]c2ccccc2c1Sc1ccccc1	none
COc1cc(-c2nc(CN3CCN(c4ncccn4)CC3)c(C)o2)ccc1F	none
N=c1c(C(=O)NC2CCCCC2)cc2c(=O)n3ccccc3nc2n1Cc1cccnc1	HCV inhibitor inconclusive, Pf growth 48h inconclusive

Screening results: PubChem BioAssay, National Center for Advancing Translational Sciences (NCATS)
